In all, about 86,000 compounds went through this assay and about 140 (0.16%) were called active.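 The calls were made as follows: active = activation factor of at least 2 for MT1-MMP transcription at 10 µM; inactive = the rest.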 This excerpt belongs to a sample that is enriched for actives.
Assay: MT1-MMP promoter reporter activation – cell-based, luciferase luminescence, primary screen (AID 750)
Conditions: HT1080 MT1-MMP promoter luciferase reporter, overnight, at 10 µM, stronger effect = higher value

| Structure (SMILES) | activation factor |
| --- | --- |
| Cc1ccccc1-n1nc(C)c2cc(C(=O)NC3CC3)sc21 | 1.1 (inactive) |
| CC(C)C(OC(=O)c1cccs1)C(=O)NC1CCCCC1 (stereo not given) | 1.3 (inactive) |
| Cc1ccc(-n2cc3ccc([N+](=O)[O-])cc3n2)cc1 | 0.9 (inactive) |
| Cc1ccc(S(=O)(=O)NCCN2CCOCC2)cc1C | 1.1 (inactive) |
| O=C(Nc1nncs1)c1cccc(S(=O)(=O)N2CCCCC2)c1 | 1 (inactive) |
| COc1ccc(N2CCN(C(=O)CNC(=O)c3ccc(C(C)(C)C)cc3)CC2)cc1 | 1.1 (inactive) |
| Cc1ccc(SCC(=O)c2cc(C)c(OC(=S)N(C)C)c(C)c2)cc1 | 1.9 (inactive) |
| O=C(NCc1ccc2c(c1)OCO2)C12CC3CC(CC(C3)C1)C2 | 1 (inactive) |
| CCOC(=O)c1ccccc1NS(=O)(=O)c1ccc(OC)cc1 | 1 (inactive) |
| CCN(CC)C(=O)CSc1nc2ccccc2n1CC(=O)N1CCN(c2ccccc2OC)CC1 | 1.1 (inactive) |
| CC(C)C[C@@H](N)c1nnc(SCC(=O)c2ccc(Cl)cc2)o1 | 1.1 (inactive) |
| CC(N=Cc1nc(-c2ccccc2)oc1O)c1ccccc1 (stereo not given) | 1.2 (inactive) |
| CSc1nc2nc3c(c(=O)n2[nH]1)CCC3 | 1.2 (inactive) |
| Cc1cc(-c2ccccc2)nc(N2CCC(C(=O)NC34CC5CC(CC(C5)C3)C4)CC2)n1 | 1.3 (inactive) |
| O=C(NCCc1ccccc1)c1ccc(OCCOc2ccccc2)cc1 | 1 (inactive) |
| CCOC(=O)C1=C(CCc2ccccc2)NC(=O)NC1c1ccc2ccccc2c1 (stereo not given) | 1.4 (inactive) |
| CCOC(=O)c1[nH]c(C)c(C(=O)OCC(=O)N2c3ccccc3CC2C)c1C (stereo not given) | 1 (inactive) |
| CCOc1ccc(S(=O)(=O)NCCSc2ccccc2)cc1 | 1.1 (inactive) |
| COc1ccc(/C=N/Nc2nc3ccccc3o2)cc1OC | 1.7 (inactive) |
| Cc1nn(C(C)CC(=O)O)c(C)c1C (stereo not given) | 1.2 (inactive) |
| O=C1/C(=C/c2cccs2)CCc2ccccc21 | 1.8 (inactive) |
| CCC(C)(C(=O)NC1CCCCC1)N(C)C(=O)c1ccc2c(c1)OCO2 (stereo not given) | 1 (inactive) |

| Structure (SMILES) | activation factor |
| --- | --- |
| CCCNC(=O)NCc1ccc(N2CCCC2=O)cc1 | 1.1 (inactive) |
| CCOc1cc(NC(=O)c2cnccn2)c(OCC)cc1NC(=O)c1ccc(C)cc1 | 1.3 (inactive) |
| CCc1ccc(CNC(=O)C2CCCN(c3nc4ccccc4o3)C2)cc1 (stereo not given) | 1.1 (inactive) |
| COc1ccc(C2C(C(C)=O)=C(O)C(=O)N2Cc2cccnc2)cc1 (stereo not given) | 1.2 (inactive) |
| COc1ccc(CN(Cc2ccco2)S(=O)(=O)c2ccc(S(=O)(=O)N3CCCC3)cc2)cc1 | 1 (inactive) |
| C=C(Cl)COC(=O)C1C2C=CC(C2)C1C(=O)O (stereo not given) | 1.1 (inactive) |
| Cc1ccc(-c2csc(NC(=O)Cc3cccs3)n2)cc1C | 1.3 (inactive) |
| Cc1cc(N/C=C\C(=O)c2ccc(Cl)c(Cl)c2)no1 | 2.1 (active) |
| COc1ccc(C(=O)Nc2ccc(S(=O)(=O)NC(C)C)cc2)cc1 | 1.1 (inactive) |
| Cc1ccc(S(=O)(=O)NCC(=O)N(CC(=O)NC(C)(C)C)Cc2cccs2)cc1 | 1.1 (inactive) |
| Cc1cc(C)n(-c2c(F)c(F)c(COC(=O)c3ccccc3)c(F)c2F)n1 | 1.1 (inactive) |
| Cc1cc(NC(=O)CN2CCCC(C)C2)n(-c2nc3ccccc3s2)n1 (stereo not given) | 1.2 (inactive) |
| CCCc1nnc(NC(=O)c2cccs2)s1 | 1.4 (inactive) |
| COC(=O)c1ccc(NC(=O)Nc2ccc(C)cc2)cc1 | 1.6 (inactive) |
| CC1(C)Cc2cccc(OCC(N)=O)c2O1 | 1.2 (inactive) |
| Cc1ccc(/C=N/NC(=O)C2=NNC(c3ccccc3)(c3ccccc3)C2)c(O)c1 | 1.1 (inactive) |
| Cc1ccc(S(=O)(=O)c2c(COC(=O)c3cccc(Cl)c3)c(-c3ccccc3)nn2C)cc1 | 1.1 (inactive) |
| CN(C)c1ccnc2sc3c(=O)n(-c4ccc(Cl)cc4)cnc3c12 | 1.5 (inactive) |
| CCCCNC(=O)C1CCCN(S(=O)(=O)c2ccc(S(=O)(=O)NCC(C)C)cc2)C1 (stereo not given) | 1.2 (inactive) |
| Cc1ccc(N(Cc2ccc(C(=O)Nc3ccccc3C(=O)NCc3ccco3)cc2)S(C)(=O)=O)cc1C | 1.1 (inactive) |
| CCn1c(CC(=O)Nc2ccc(C)cc2)nnc1SCC(=O)Nc1nc(C)cs1 | 1.1 (inactive) |
| Cc1cccc(C(=O)N2CCCN(C(=O)c3cccc(C)c3)CC2)c1 | 1 (inactive) |

| Structure (SMILES) | activation factor |
| --- | --- |
| Cc1cc(C)n(-c2nc(O)cc(=O)[nH]2)n1 | 1 (inactive) |
| CSc1nc(C)cc(SC(C(C)=O)C(=O)Nc2ccccc2)n1 (stereo not given) | 1.1 (inactive) |
| COc1ccccc1NC(=O)CSc1nnc(C)n1CC1CCCO1 (stereo not given) | 1.1 (inactive) |
| CCCCNS(=O)(=O)c1ccc(S(=O)(=O)n2cnc3ccccc32)cc1 | 1.1 (inactive) |
| CC(C)CC[n+]1ccn(C2=C([O-])c3ccccc3C(=O)/C2=N\S(=O)(=O)c2ccccc2)c1 | 0.8 (inactive) |
| COc1ccccc1NC(=O)/C=C/C(N)=O | 1.3 (inactive) |
| C=C(C)CNC(=S)/N=c1\scc(C)n1CC | 1.3 (inactive) |
| CCCNC(=O)CN(Cc1ccccc1F)S(=O)(=O)c1ccc(C)cc1 | 1.3 (inactive) |
| CC/S(CC1CC1(Cl)Cl)=N\S(=O)(=O)c1ccc(C)cc1 (stereo not given) | 1 (inactive) |
| O=C(Nc1nnc(SCc2c(Cl)cccc2Cl)s1)C1CCCO1 (stereo not given) | 1.2 (inactive) |
| c1ccc(C(c2ccccc2)N2CCN(Cc3nnnn3C3CCCCC3)CC2)cc1 | 2 (active) |
| CCOc1ccc(NC(=O)c2ccccc2NS(C)(=O)=O)cc1 | 1.3 (inactive) |
| COc1ccc(C(=O)NN(C)c2nc(-c3ccccc3)cc(C)c2S(C)(=O)=O)cc1 | 1.1 (inactive) |
| CCOC(=O)Nc1sc(C(=O)N(C)C)c(C)c1C(=O)OCC | 1 (inactive) |
| CC(C)CCSc1ncnc2c1oc1nc3c(cc12)COC(C)(C)C3 | 1.1 (inactive) |
| COC(=O)CSc1nc2c(c(C3CC=CCC3)c1C#N)CCC2 (stereo not given) | 1 (inactive) |
| Cc1cc(Oc2ccccc2)nc(N2CCOCC2)n1 | 1.1 (inactive) |
| O=S(=O)(c1ccc(Br)cc1)n1ccc2ccccc21 | 1.1 (inactive) |
| COC(=O)C1=C(C)N=C2SC(C)C(=O)N2C1/C=C/c1ccccc1 (stereo not given) | 1.1 (inactive) |
| COc1ccccc1NC(=O)C1CCCN(c2cc(C)nc3ncnn23)C1 (stereo not given) | 1.1 (inactive) |
| COc1ccc(NC(=O)CCN2CCCC2)c(OC)c1 | 1.2 (inactive) |
